How the values were obtained:
Experiment in all cases: DAPPL (digital affinity profiling via proximity ligation, sequencing); 10 mM Tris-HCl pH 7.5, 50 mM NaCl, 1 mM DTT, 4% glycerol, room temperature, 30 min; GST-TFs on glutathione beads, 16-mer random dsDNA library, 0.1% formaldehyde crosslink after washing; high values mean tight binding
Details in all cases: protein: recombinant; tags: N-terminal GST; dsDNA, one strand shown
[1] = molecular target: T1, FLI1 (Homo sapiens, UniProt Q01543 1-452)
T1 sequence: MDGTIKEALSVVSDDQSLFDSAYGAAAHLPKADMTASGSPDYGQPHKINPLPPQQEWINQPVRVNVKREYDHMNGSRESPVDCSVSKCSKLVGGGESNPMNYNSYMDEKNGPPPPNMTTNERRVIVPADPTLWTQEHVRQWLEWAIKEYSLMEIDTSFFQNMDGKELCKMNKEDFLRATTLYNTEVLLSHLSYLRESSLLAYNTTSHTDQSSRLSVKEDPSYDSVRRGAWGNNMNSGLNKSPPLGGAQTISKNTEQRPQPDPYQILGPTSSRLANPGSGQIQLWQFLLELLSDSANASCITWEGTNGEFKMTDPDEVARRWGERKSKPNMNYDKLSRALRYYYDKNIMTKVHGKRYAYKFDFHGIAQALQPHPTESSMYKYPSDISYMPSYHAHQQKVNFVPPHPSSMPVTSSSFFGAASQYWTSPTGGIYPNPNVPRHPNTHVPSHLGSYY
How it was run: (§1)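 Human transcription factors fused to GST were expressed in yeast, captured on glutathione beads, given DNA barcodes and pooled with a GST-only negative control. Pools were incubated with 200 nmole of a 16-mer random double-stranded DNA library in Tris/NaCl/DTT/glycerol buffer at room temperature for 30 min. They were then washed, crosslinked with 0.1% formaldehyde, proximity-ligated (BsaI/T4 ligase, 1 h, 37 °C), PCR-amplified and sequenced on an Illumina NextSeq500. Binding signal is each 6-mer's read frequency for a factor divided by its frequency for the GST control.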

[2] = molecular target: T2, ELK1 (Homo sapiens, UniProt P19419 1-428)
T2 sequence: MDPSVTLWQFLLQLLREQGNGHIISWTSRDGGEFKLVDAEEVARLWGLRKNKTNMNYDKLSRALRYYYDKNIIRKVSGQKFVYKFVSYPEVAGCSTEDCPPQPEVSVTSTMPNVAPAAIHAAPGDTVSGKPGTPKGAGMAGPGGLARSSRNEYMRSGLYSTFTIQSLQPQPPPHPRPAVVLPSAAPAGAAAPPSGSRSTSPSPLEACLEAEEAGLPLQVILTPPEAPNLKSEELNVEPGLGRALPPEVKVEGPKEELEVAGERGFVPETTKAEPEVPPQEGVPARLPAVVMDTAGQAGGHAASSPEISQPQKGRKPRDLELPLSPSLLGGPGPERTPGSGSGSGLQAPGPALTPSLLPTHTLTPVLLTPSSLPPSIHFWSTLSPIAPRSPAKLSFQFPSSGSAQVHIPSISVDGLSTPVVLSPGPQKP
How it was run: as §1

[3] = molecular target: T3, GABPA (Homo sapiens, UniProt Q06546 1-454)
T3 sequence: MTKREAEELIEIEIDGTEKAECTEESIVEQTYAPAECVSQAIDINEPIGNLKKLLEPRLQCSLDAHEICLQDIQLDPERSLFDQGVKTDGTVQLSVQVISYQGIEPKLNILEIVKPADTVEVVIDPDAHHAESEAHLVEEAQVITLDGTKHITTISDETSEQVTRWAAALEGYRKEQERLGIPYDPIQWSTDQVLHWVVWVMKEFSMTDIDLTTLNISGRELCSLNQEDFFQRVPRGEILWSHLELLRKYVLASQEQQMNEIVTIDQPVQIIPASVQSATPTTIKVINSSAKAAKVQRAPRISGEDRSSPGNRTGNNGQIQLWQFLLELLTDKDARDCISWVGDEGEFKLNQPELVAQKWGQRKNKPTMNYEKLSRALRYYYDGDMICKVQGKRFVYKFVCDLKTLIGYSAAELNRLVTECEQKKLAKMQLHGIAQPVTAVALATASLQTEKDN
How it was run: as §1

[4] = molecular target: T4, ERG (Homo sapiens, UniProt P11308 1-479)
T4 sequence: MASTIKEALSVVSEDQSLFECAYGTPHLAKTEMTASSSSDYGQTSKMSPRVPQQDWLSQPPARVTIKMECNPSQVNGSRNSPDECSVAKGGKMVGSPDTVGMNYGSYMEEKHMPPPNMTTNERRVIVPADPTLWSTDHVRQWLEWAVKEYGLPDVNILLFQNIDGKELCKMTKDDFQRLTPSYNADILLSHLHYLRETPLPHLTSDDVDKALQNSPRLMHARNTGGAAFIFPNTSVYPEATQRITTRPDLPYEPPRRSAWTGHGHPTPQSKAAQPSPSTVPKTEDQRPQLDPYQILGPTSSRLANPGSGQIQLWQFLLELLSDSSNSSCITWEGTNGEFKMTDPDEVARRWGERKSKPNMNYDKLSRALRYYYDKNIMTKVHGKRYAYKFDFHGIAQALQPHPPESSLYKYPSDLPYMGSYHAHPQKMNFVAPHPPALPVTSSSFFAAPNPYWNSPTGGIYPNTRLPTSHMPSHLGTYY
How it was run: as §1

[5] = molecular target: ELF1 (Homo sapiens, UniProt P32519 1-619)
How it was run: as §1

[6] = molecular target: T5, EHF (Homo sapiens, UniProt Q9NZC4 1-300)
T5 sequence: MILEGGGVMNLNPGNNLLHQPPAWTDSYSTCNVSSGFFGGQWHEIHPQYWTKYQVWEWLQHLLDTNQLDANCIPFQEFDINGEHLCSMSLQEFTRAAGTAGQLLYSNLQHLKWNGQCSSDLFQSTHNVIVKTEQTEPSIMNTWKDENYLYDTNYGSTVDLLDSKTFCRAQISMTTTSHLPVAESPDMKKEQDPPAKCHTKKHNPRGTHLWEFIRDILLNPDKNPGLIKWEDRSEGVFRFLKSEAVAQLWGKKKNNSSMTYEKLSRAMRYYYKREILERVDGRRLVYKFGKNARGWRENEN
How it was run: as §1

[7] = molecular target: SPI1 (Homo sapiens, UniProt P17947 1-270)
How it was run: as §1

[8] = molecular target: SPIB (Homo sapiens, UniProt Q01892 1-262)
How it was run: as §1

[9] = molecular target: T6, ELK3 (Homo sapiens, UniProt P41970 1-407)
T6 sequence: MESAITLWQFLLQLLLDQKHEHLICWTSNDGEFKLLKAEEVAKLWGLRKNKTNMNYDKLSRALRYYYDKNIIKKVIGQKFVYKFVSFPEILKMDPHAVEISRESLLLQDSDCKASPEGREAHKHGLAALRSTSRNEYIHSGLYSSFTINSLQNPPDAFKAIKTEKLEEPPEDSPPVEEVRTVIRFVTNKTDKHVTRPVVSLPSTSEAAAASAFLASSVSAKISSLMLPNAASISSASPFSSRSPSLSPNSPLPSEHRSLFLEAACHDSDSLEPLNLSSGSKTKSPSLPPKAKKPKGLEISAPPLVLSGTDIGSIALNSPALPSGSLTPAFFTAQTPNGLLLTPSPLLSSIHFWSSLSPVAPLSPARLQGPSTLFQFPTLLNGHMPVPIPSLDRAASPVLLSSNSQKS
How it was run: as §1

[10] = molecular target: T7, FEV (Homo sapiens, UniProt Q99581 1-238)
T7 sequence: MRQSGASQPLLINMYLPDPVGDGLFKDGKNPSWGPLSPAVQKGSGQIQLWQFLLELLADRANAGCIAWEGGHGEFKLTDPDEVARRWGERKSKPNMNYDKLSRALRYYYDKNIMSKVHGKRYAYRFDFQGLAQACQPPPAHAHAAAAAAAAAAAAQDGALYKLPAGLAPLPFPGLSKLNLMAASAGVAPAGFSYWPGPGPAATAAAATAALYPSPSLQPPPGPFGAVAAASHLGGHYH
How it was run: as §1

[11] = molecular target: ETV5 (Homo sapiens, UniProt P41161 1-510)
How it was run: as §1

[12] = molecular target: T8, SPIC (Homo sapiens, UniProt Q8N5J4 1-248)
T8 sequence: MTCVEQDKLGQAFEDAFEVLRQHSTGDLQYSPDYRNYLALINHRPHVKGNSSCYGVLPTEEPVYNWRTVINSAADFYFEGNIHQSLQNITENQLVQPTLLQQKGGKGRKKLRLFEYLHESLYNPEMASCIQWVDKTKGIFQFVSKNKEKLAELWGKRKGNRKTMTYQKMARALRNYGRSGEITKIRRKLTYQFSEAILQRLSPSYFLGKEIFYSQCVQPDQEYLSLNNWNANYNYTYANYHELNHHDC
How it was run: as §1

[13] = molecular target: ELF4 (Homo sapiens, UniProt Q99607 1-663)
How it was run: as §1

[14] = molecular target: T9, ELK4 (Homo sapiens, UniProt P28324-2 1-405)
T9 sequence: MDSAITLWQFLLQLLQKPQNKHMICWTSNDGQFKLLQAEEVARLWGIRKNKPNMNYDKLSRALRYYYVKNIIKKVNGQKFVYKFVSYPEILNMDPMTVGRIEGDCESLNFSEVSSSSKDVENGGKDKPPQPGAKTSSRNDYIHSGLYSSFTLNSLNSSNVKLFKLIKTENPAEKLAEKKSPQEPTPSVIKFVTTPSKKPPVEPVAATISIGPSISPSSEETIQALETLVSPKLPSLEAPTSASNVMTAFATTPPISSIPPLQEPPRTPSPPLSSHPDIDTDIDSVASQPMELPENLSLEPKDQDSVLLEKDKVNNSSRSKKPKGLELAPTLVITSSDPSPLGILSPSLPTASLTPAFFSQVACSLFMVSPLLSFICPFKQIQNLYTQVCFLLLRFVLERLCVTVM
How it was run: as §1

[15] = molecular target: T10, ETV2 (Homo sapiens, UniProt O00321 1-342)
T10 sequence: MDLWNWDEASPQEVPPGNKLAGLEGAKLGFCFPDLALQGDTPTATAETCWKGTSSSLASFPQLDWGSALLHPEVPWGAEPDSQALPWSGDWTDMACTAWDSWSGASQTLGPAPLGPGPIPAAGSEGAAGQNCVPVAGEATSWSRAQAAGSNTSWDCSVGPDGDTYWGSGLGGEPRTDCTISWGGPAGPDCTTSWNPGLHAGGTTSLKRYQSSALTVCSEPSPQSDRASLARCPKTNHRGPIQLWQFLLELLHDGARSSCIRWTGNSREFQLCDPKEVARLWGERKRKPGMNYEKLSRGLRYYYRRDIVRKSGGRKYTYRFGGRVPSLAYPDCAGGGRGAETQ
How it was run: as §1

[16] = molecular target: T11, ELF3 (Homo sapiens, UniProt P78545 1-371)
T11 sequence: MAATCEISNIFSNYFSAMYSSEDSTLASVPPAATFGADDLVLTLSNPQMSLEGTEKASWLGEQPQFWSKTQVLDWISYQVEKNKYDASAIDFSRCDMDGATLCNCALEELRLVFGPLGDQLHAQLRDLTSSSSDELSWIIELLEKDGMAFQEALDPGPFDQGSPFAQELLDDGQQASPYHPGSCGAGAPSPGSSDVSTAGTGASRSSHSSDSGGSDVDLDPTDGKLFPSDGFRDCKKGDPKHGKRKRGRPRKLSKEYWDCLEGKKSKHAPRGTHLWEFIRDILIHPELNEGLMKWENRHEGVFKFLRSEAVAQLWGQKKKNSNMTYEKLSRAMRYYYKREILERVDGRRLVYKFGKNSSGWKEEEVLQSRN
How it was run: as §1

[17] = molecular target: ETV1 (Homo sapiens, UniProt P50549 1-477)
How it was run: as §1

ETV1, sequence (P50549 whole entry): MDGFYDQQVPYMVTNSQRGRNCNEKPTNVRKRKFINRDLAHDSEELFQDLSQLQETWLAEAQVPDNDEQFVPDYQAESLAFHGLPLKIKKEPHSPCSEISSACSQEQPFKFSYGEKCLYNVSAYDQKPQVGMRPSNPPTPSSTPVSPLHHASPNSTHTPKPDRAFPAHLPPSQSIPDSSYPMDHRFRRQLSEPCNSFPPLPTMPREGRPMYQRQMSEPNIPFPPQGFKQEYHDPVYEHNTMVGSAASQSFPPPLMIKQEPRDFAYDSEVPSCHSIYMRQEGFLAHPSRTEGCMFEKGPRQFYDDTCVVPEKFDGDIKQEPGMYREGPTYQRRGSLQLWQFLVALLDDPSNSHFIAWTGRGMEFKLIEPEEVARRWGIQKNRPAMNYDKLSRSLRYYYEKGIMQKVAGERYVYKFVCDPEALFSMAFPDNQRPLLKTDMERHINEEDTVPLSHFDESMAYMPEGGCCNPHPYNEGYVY
SPIB, sequence (Q01892 whole entry): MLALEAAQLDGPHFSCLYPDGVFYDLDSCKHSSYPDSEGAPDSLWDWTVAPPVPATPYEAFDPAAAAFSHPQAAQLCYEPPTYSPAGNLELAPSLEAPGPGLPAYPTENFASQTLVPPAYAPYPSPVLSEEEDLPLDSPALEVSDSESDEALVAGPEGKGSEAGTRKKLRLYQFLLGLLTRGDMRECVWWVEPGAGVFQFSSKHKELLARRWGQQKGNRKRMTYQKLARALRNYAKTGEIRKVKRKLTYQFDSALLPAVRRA
ETV5, sequence (P41161 whole entry): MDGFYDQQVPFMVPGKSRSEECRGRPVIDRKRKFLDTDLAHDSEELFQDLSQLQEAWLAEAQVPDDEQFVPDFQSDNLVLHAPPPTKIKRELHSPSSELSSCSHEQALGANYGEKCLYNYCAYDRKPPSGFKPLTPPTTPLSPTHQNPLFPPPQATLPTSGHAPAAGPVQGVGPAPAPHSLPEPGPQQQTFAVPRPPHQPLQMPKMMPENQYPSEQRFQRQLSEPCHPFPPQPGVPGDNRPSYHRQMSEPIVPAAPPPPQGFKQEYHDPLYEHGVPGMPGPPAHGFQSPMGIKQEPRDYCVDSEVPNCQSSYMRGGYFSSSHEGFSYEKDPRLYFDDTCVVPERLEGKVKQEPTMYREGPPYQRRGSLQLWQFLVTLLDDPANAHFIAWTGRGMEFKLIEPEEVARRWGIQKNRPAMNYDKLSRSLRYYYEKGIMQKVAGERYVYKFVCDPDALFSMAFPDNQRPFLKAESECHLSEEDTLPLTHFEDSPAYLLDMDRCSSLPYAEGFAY
ELF1, sequence (P32519 whole entry): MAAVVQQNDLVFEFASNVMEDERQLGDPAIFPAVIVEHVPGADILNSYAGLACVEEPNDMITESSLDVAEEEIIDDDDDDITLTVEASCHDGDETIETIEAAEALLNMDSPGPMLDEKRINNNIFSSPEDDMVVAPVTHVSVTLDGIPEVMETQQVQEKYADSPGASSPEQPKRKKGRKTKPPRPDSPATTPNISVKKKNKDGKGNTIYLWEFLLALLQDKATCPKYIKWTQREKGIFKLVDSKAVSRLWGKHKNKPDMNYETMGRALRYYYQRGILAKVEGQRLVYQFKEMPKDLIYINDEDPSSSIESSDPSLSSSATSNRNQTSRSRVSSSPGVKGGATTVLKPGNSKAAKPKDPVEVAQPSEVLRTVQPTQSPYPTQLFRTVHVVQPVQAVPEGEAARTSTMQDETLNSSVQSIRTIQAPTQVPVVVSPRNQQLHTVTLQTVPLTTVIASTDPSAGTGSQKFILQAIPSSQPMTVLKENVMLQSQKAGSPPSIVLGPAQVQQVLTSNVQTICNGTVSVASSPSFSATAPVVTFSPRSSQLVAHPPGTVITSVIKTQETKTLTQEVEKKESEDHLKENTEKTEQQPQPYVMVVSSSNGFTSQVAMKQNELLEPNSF
ELF4, sequence (Q99607 whole entry): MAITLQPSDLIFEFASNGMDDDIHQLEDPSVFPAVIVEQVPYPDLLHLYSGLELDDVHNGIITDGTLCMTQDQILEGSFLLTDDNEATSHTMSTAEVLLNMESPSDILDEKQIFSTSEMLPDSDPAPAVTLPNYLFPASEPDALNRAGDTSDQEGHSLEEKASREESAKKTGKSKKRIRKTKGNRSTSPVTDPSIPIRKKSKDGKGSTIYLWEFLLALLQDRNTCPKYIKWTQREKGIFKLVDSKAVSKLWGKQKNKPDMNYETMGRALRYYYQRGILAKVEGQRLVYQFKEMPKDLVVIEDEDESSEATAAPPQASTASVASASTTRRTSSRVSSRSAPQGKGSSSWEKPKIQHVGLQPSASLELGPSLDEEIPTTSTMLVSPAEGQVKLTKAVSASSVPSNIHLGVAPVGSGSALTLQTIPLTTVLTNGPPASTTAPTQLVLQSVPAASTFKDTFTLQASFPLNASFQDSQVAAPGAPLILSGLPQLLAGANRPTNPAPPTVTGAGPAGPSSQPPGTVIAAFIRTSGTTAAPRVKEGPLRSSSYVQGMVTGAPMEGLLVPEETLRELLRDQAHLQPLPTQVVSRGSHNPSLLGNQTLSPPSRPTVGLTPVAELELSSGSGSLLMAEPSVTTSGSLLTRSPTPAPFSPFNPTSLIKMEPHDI

Sequence	binding signal [1]	binding signal [2]	binding signal [3]	binding signal [4]	binding signal [5]	binding signal [6]	binding signal [7]	binding signal [8]	binding signal [9]	binding signal [10]	binding signal [11]	binding signal [12]	binding signal [13]	binding signal [14]	binding signal [15]	binding signal [16]	binding signal [17]
ATGCGG	1.3 fold enrichment (6-mer frequency, TF over GST control)	1.22 fold enrichment (6-mer frequency, TF over GST control)	1.2 fold enrichment (6-mer frequency, TF over GST control)	1.22 fold enrichment (6-mer frequency, TF over GST control)	1.2 fold enrichment (6-mer frequency, TF over GST control)	1.31 fold enrichment (6-mer frequency, TF over GST control)	1.56 fold enrichment (6-mer frequency, TF over GST control)	1.32 fold enrichment (6-mer frequency, TF over GST control)	1.23 fold enrichment (6-mer frequency, TF over GST control)	1.13 fold enrichment (6-mer frequency, TF over GST control)	1.29 fold enrichment (6-mer frequency, TF over GST control)	1.49 fold enrichment (6-mer frequency, TF over GST control)	1.23 fold enrichment (6-mer frequency, TF over GST control)	1.15 fold enrichment (6-mer frequency, TF over GST control)	1.27 fold enrichment (6-mer frequency, TF over GST control)	1.63 fold enrichment (6-mer frequency, TF over GST control)	1.24 fold enrichment (6-mer frequency, TF over GST control)
ACTGCA	1.1 fold enrichment (6-mer frequency, TF over GST control)	1.17 fold enrichment (6-mer frequency, TF over GST control)	1.05 fold enrichment (6-mer frequency, TF over GST control)	1.09 fold enrichment (6-mer frequency, TF over GST control)	1.19 fold enrichment (6-mer frequency, TF over GST control)	1.12 fold enrichment (6-mer frequency, TF over GST control)	1.27 fold enrichment (6-mer frequency, TF over GST control)	1.15 fold enrichment (6-mer frequency, TF over GST control)	1.11 fold enrichment (6-mer frequency, TF over GST control)	1.18 fold enrichment (6-mer frequency, TF over GST control)	1.2 fold enrichment (6-mer frequency, TF over GST control)	1.34 fold enrichment (6-mer frequency, TF over GST control)	1.09 fold enrichment (6-mer frequency, TF over GST control)	1.25 fold enrichment (6-mer frequency, TF over GST control)	1 fold enrichment (6-mer frequency, TF over GST control)	1.08 fold enrichment (6-mer frequency, TF over GST control)	1.01 fold enrichment (6-mer frequency, TF over GST control)
